A selection: hits, their analogues and other compounds. The true share with any hit is near 5.7%.
ATXN2 expr inh: Primary qHTS for Inhibitors of ATXN expression. HEK-293 ATXN2-luciferase reporter, luminescence, 24 h. Potency, µM (highest dose often 57 µM), for inactives: at the top dose activity change, negative = inhibition, hits mostly inhibitors. 0.72% of 360,000 active. AID 1745845, 2022; note: potency is the fitted concentration of half-maximal effect; % is set by controls: 0 for no effect and ±100 for the full control effect; nearly all actives have a fitted effect of over 55% in size
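ATXN2-luciferase reporter cells (luciferase flanked by upstream and downstream ATXN2 gene portions) were treated 24 h at 37 °C with compounds at up to 57 uM. SteadyGlo luminescence gave expression; GF-AFC fluorescence gave viability.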
S2 tox: Viability Counterscreen for Primary qHTS for Inhibitors of ATXN expression; S2 cells (HEK-293 line with an ATXN2-luciferase reporter) viability, CellTiter-Fluor protease fluorescence, 24 h; Potency, µM (doses to about 56.7 µM), most hits filed as cytotoxic; 0.49% of 400,000 active; note: potency is the fitted concentration of half-maximal effect; nearly all actives have a fitted effect of over 40% in size
TGFb SMAD3 inh: qHTS for Inhibitors of TGF-b; 1.2% of 410,000 active; HepG2 CAGA-GFP TGF-b/SMAD3 reporter, GFP fluorescence, 18 h; TGF-beta stimulated, 500 pg/mL final; Potency, µM (highest dose often 46.1 µM), inactives show at the top dose activity, negative = inhibition, hits mostly inhibitors; AID 588855, 2011; note: potency is the fitted concentration of half-maximal effect; % is set by controls: 0 for no effect and ±100 for the full control effect; nearly all actives have a fitted effect of over 65% in size
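Inhibition of TGF-beta-driven CAGA-GFP reporter expression in HEPG2 cells is measured by cellular GFP fluorescence after 18 h stimulation with 500 pg/mL recombinant TGF-beta in 1% FBS medium at 37 degrees C.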
HepG2 viability: qHTS for Inhibitors of TGF-b: Cytotox Counterscreen | HepG2 CAGA-GFP viability, ATP luminescence, 18 h | Potency, µM (top dose mostly 46.1 µM), for inactives: top-dose activity change, negative = cytotoxicity, actives largely listed as cytotoxic | 0.76% of 410,000 active | AID 588856, 2011; note: potency is the fitted concentration of half-maximal effect
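HepG2 CAGA-GFP cells (1000/well, DMEM with 1% FBS) received compound, then TGF-beta at 500 pg/mL final, and were incubated 18 hours at 37 degrees C. Viability was read by CellTiter-Glo luminescence. Media-only wells were set as complete cell-killing and DMSO as no toxicity.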
IL1B secr inh: qHTS for Inhibitors of Inflammasome Signaling: IL-1-beta AlphaLISA Primary Screen; THP-1 LPS/ATP IL-1B secretion, AlphaLISA, 16 h; stronger effect = lower value; activity change, % at 57.5 µM; 4.7% of 360,000 active; in the data active = activity change below about -50%; inconclusive = mostly about -30% to -49%; note: % is set by controls: 0 for no effect and ±100 for the full control effect
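THP-1 cells pretreated 1 hr with compounds (up to 57.5 uM final), then stimulated with LPS (250 ng/mL final) plus ATP (1.25 mM final); secreted IL-1B measured by AlphaLISA after 16 hr, decreased signal indicating inhibition.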
Numbers without * were called inactive; i = inactive; ? = inconclusive; / = no result shown; [ ] = dose if it differs, or a comment. Unless noted, calls come from the whole dose curve; as a rule, active = well fitted curve in the direction sought with a large enough effect; inconclusive = small, poorly fitted or top-dose-only effect, or another doubt; inactive = no such curve, though single readings can be large; an effect the other way counts as inactive or inconclusive.

SMILES	ATXN2 expr inh	S2 tox	TGFb SMAD3 inh	HepG2 viability	IL1B secr inh
CCc1cc(SC#N)ccc1N	-22%	i	7%	-23%	-102*
Cc1ccc(CNc2nc3ccccc3n3c(C)nnc23)cc1	-1%	i	5%	-8%	/
CCCN(CCC)c1nc2ccccc2nc1C(C#N)C(=O)OCCOC (centres undefined)	-11%	?	22%	-1%	-62*
CCCCn1c(=N)n(CC(O)COc2ccccc2)c2ccccc21 (centres undefined)	-18%	i	-16%	-31%	?
CCOC(=O)COc1ccc(CC)cc1C(=O)c1ccn2nc(-c3ccc(Cl)cc3)cc2n1	3%	i	?	-3%	/
CCc1nc2c(OCCC3CCCCC3)cccn2c1N(C)C(=O)c1cccs1	?	?	-92%	-95%	-54*
CNc1nc(N/N=C/c2cc3c(cc2[N+](=O)[O-])OCO3)nc(Nc2ccccc2)n1	/	28µM*	?	16µM*	-14
CCOc1ccc(N(C(=O)OC(C)(C)C)C(=O)c2ccc(O[Si](C)(C)C(C)(C)C)cc2)c(I)c1	/	/	-23%	-5%	/
O=C(Nc1ccccc1)Nc1ccc2nnsc2c1	56%	i	?	-18%	-95*
O=C(NCc1cccnc1)c1cnn(-c2ncc3c(n2)-c2ccccc2CCC3)c1C1CC1	/	i	/	/	/
CC(=O)NCC(=O)N1[C@H]2CC[C@H]1c1cc(Nc3ncc(C(F)(F)F)c(NC4CCC4)n3)ccc12	4.9µM*	/	/	/	/
COc1cccc(C2N(Cc3ccccc3)C(=O)C2(F)F)c1OC (centres undefined)	-9%	i	-16%	-15%	30
C=CCNc1nc(Nc2ccc([N+](=O)[O-])cc2)nc(OC)n1	/	i	-7%	-13%	-19
Cc1cccc(N2CCN(C(=O)c3nn(C)c4c3CSc3ccccc3-4)CC2C)c1 (centres undefined)	/	/	?	-23%	/
COc1ccc(/C=N/Nc2cc(N3CCCC3)nc(N3CCCC3)n2)cc1	14µM*	28µM*	?	-70%	-91*
O=C(CNc1ccccc1)N/N=C/c1c(O)ccc2ccccc12	7.1µM*	i	?	-42%	216
C=Cc1ccc(Cn2c(C(=O)O)c(CNCc3ccccc3)c3ccc(C)cc32)cc1	0%	16µM*	?	20µM*	/
CSc1ccc(Cn2c(C)c(C(=O)NCc3ccc(Cl)c(Cl)c3)sc2=O)cc1	-28%	i	?	-4%	-58*
CCS(=O)(=O)c1nc(S(=O)(=O)c2ccc(C)cc2)c(N2CCOCC2)s1	-11%	i	-4%	-1%	-29
Cc1ncc2c(c1CNC(=O)c1cncs1)CCN(C(=O)c1ccc(C(F)(F)F)cc1)C2	/	i	/	/	/
CCN(CC)S(=O)(=O)c1cc(C(=O)Nc2cccnc2)ccc1Cl	-7%	i	-4%	3%	13
COc1ccc(-c2c[n+]3c(n2-c2ccccc2)CCCCC3)cc1	-33%	i	?	-18%	?
S=c1[nH]nc(Cc2ccc(Br)cc2)n1/N=C/c1ccc(Cl)cc1	-14%	i	-23%	-37%	-63*
Cn1c(=O)n(C)c2cc(S(=O)(=O)Nc3ccccc3O)ccc21	17%	i	18%	16%	11
CN(C)c1nc(/C=C(\C#N)C(N)=O)c(Cl)n1-c1ccc(F)cc1	-8%[11.3 µM]	i	-6%	3%	-98*
SMILES	ATXN2 expr inh	S2 tox	TGFb SMAD3 inh	HepG2 viability	IL1B secr inh
CCN(CC)S(=O)(=O)c1ccc(N2CCOCC2)c(NC(=O)COc2ccccc2C)c1	-21%	i	-18%	-19%	-56*
Cc1ccc(C)c(CN2C(=O)c3ccccc3S(=O)(=O)c3ccc(C(=O)N(C)C4CCCCC4)cc32)c1	/	/	/	2%	/
CCCCNc1ccc(C(=O)OCCN(CC)CC)cc1	3%	i	/	/	/
Cc1ccc(Cn2ccsc2=NC(=O)CCl)cc1	?	0.79µM*	?	-113%	-100*
COCC(=O)Nc1cc(C(=O)NC2Cc3ccccc3C2)cc2nc(-c3cccnc3)n(C)c12	/	i	/	/	/
CCCCOc1ccc(CNC(=O)CCCN2C(=O)CSc3c2c(C)nn3-c2ccccc2)cc1	?	?	?	-23%	/
COc1cc(NC(=O)c2ccc(NC(=O)N3CCSc4ncccc43)cc2)cc(OC)c1	/	/	-15%	-15%	/
O=C(c1ccc(Cl)cc1)C1CCCN(Cc2cccn2-c2ccccn2)C1 (centres undefined)	?	?	-1%	-38%	-80*
CN(Cc1ccccc1)C(=O)c1ccc2c(c1)N(Cc1ccccc1F)C(=O)c1ccccc1S2(=O)=O	0%	i	-25%	-14%	/
COc1ccc(/C=N/n2c(N)nc3ccccc32)cc1OC	16%	i	-3%	-4%	-60*
COC(=O)CSc1nnc(-c2ccc(S(=O)(=O)N3CCCC3)cc2)o1	4%	i	1%	12%	-52*
Cc1ccc(C(=O)Nc2cccc(-c3nc(CNC(=O)C4(C)CC4)c(C)o3)c2)s1	/	i	/	/	/
CCCCCCSc1cccc(-c2nc3cc(C)ccn3c2NC2CCCCC2)c1	?	i	?	-22%	-74*
Fc1ccc(C2C3=C(Nc4ncnn42)c2ccccc2OC3c2ccncc2)cc1 (centres undefined)	-5%	i	?	-9%	-55*
COc1ccccc1CNC(=O)C(=O)NCC(c1cccs1)S(=O)(=O)c1ccccc1 (centres undefined)	-8%	i	-4%	-32%	/
O=C(C[C@H]1C(=O)N(CCc2ccccc2)C[C@@H]1Cc1ccccc1)Nc1ccccc1	-26%	?	11µM*	-25%	-24
Cc1cccc(NC(=O)CSCC(=O)Nc2ccccc2N2CCCCC2)c1	-11%	i	?	7%	-13
Fc1ccc(Nc2c(-c3c[nH]c4ccccc34)nc3ccccn23)cc1	13%	i	-6%	-32%	/
CCCc1cc2c(=O)c(-c3ccc4c(c3)OCCO4)coc2cc1OS(C)(=O)=O	43%	i	-8%	-3%	-54*
N=c1c2c(-c3ccccc3)c(-c3ccccc3)n(Cc3ccccc3)c2ncn1CCO	?	8.9µM*	?	-53%	-107*
O=C(O)c1cccc(N2C(=O)C=CC2=O)c1	/	i	4%	-20%	0
C[C@@H]1CN([C@H](C)CO)C(=O)c2c(c3ccccc3n2C)-c2ccccc2CO[C@H]1CN(C)Cc1ccc(Oc2ccccc2)cc1	?	?	16µM*	-52%	-20

Screens (PubChem)
